{"source": "PubChem BioAssay (Tox21)", "note": "Records with an inconclusive call do not appear. Active and inactive are the calls of the source. Calls follow the shape of the dose curve; as a rule, active = well fitted cell-killing curve with a large enough effect in the repeat runs; inconclusive = weak or mixed curves; inactive = flat fitted curve, though single readings scatter.", "data": [{"test": "qHTS assay to identify small molecule antagonists of the estrogen receptor beta (ER-beta) signaling pathway - cell viability counter screen (AID 1259382); also: nearly all actives have a fitted effect of over 55% in size", "details": "ER-beta-UAS-bla HEK293T viability, CellTiter-Glo luminescence, 16 h; series mostly up to 92.4 µM", "description": "U.S. Tox21 Program National Center for Advancing Translational Sciences [NCATS] NIH Chemical Genomics Center [NCGC] U.S. Environmental Protection Agency [EPA] National Institutes of Environmental Health Sciences [NIEHS] National Toxicology Program [NTP] U.S. Food and Drug Administration [FDA] Tox21 Assay Overview: Estrogen receptor (ER), a nuclear hormone receptor, plays an important role in development, metabolic homeostasis and reproduction. Two subtypes of ER, ER-alpha and ER-beta, have similar expression patterns with some uniqueness in both types. Endocrine disrupting chemicals (EDCs) and their interactions with steroid hormone receptors like ER causes disruption of normal endocrine function. To identify the compounds that inhibit ER signaling, an ER-beta-UAS-bla GripTite cell line (Life Technologies, Madison, WI, USA) containing a beta-lactamase reporter gene under the control of an UAS response element was used to screen Tox21 10K compound library. The cytotoxicity of the Tox21 compound library against the ER-beta-bla cell line was tested in parallel by measuring the cell viability using CellTiter-Glo assay in the same wells.\nTox21 Assay Protocol Summary: ER-beta-UAS-bla HEK293T cells were dispensed at 2,000 cells/4 uL of assay medium containing 2% charcoal stripped FBS per well into black wall/clear-bottom 1536-well plates using a Multidrop Combi (ThermoFisher Scientific, Waltham, MA) dispenser. After the assay plates were incubated at a 37C and 5% CO2 for 6 hr, 23 nL of compounds dissolved in DMSO, positive controls or DMSO only was transferred to the assay plate by a Pintool station (Kalypsys, San Diego, CA), followed by addition of 1 uL (1nM as final concentration) of 17-beta-estradiol (E2) in assay medium using a Flying Reagent Dispenser (FRD, Aurora Discovery, San Diego, CA). The plates were incubated at 37C and 5% CO2 for 16 hr. Then 1 uL of LiveBLAzer B/G FRET substrate was added using a Flying Reagent Dispenser, the plates were incubated at room temperature for 2 hours, and fluorescence intensity was measured by an Envision plate reader (PerkinElmer, Shelton, CT). For cell viability readout that measures cytotoxicity, 4 uL/well of CellTiter-Glo reagent was added into the assay plates using a FRD. After 30 min incubation at room temperature, the luminescence intensity in the plates was measured using a ViewLux (PerkinElmer) plate reader.", "values": [{"smiles": "CCCCCCCO", "outcome": "inactive"}, {"smiles": "CCO[Si](CCCN)(OCC)OCC", "outcome": "inactive"}, {"smiles": "COc1cc(OC)c(C(=O)CCCN2CCCC2)c(OC)c1", "outcome": "inactive"}, {"smiles": "C=CC[N+](C)(C)CC=C", "outcome": "inactive"}, {"smiles": "C=CCCCCCCCCC(=O)O", "outcome": "inactive"}, {"smiles": "CCCCCCCCCCCC(=O)OC", "outcome": "inactive"}, {"smiles": "CCOCC(=O)O", "outcome": "inactive"}, {"smiles": "CN1C(=O)CC[C@H]1c1cccnc1", "outcome": "inactive"}, {"smiles": "CCCCOC(=O)c1ccc(N)cc1", "outcome": "inactive"}, {"smiles": "c1ccc2c(c1)Cc1ccccc1-2", "outcome": "inactive"}, {"smiles": "NCCNCCN", "outcome": "inactive"}, {"smiles": "O=C(O)Cn1c(=O)n(Cc2ccc(Br)cc2F)c(=O)c2ccc(Cl)cc21", "outcome": "inactive"}, {"smiles": "CNC(=O)Oc1ccc2c(c1)[C@]1(C)CCN(C)[C@@H]1N2C", "outcome": "inactive"}, {"smiles": "CCc1ccccc1CC", "outcome": "inactive"}, {"smiles": "Cc1ccc(S(=O)(=O)N=C=O)cc1", "outcome": "inactive"}, {"smiles": "CN/C(=C\\[N+](=O)[O-])NCCSCc1csc(CN(C)C)n1", "outcome": "inactive"}, {"smiles": "C=Cc1ccc(C)cc1", "outcome": "inactive"}, {"smiles": "CC1(C)S[C@@H]2[C@H](NC(=O)COc3ccccc3)C(=O)N2[C@H]1C(=O)O", "outcome": "inactive"}, {"smiles": "CN(C)c1ccc(O)c2c1C[C@H]1C[C@H]3[C@H](N(C)C)C(=O)C(C(N)=O)=C(O)[C@@]3(O)C(=O)C1=C2O", "outcome": "inactive"}, {"smiles": "CCCCC(C=O)CC", "note": "(stereo not given)", "outcome": "inactive"}, {"smiles": "N#Cc1ccccc1", "outcome": "inactive"}, {"smiles": "CCNc1cccc(C)c1", "outcome": "inactive"}, {"smiles": "CCCCCCC=O", "outcome": "inactive"}, {"smiles": "CCO[Si](CCC#N)(OCC)OCC", "outcome": "inactive"}, {"smiles": "CC(CCl)OP(=O)(OC(C)CCl)OC(C)CCl", "note": "(stereo not given)", "outcome": "inactive"}, {"smiles": "c1ccc(Oc2ccccc2)cc1", "outcome": "inactive"}, {"smiles": "O=C(O)c1ccc(C(=O)O)c(C(=O)O)c1", "outcome": "inactive"}, {"smiles": "OC1C(O)C(O)C(O)C(O)C1O", "note": "(stereo not given)", "outcome": "inactive"}, {"smiles": "O=C(O)c1cc2ccccc2cc1O", "outcome": "inactive"}, {"smiles": "CCCCCCCCCCCCCCCCO", "outcome": "inactive"}, {"smiles": "COc1ccc([N+](=O)[O-])cc1N", "outcome": "inactive"}, {"smiles": "Clc1ccccn1", "outcome": "inactive"}, {"smiles": "O=C1c2ccccc2CCc2ccccc21", "outcome": "inactive"}, {"smiles": "CNC(=S)N(C)C", "outcome": "inactive"}, {"smiles": "CC(=O)OCc1ccco1", "outcome": "inactive"}, {"smiles": "Cc1ccc2ncccc2c1", "outcome": "inactive"}, {"smiles": "O=S(=O)(O)c1ccc(N=Nc2c(O)ccc3cc(S(=O)(=O)O)ccc23)cc1", "outcome": "inactive"}, {"smiles": "CSc1ccc(Cl)cc1", "outcome": "inactive"}, {"smiles": "C[C@]12CCC(=O)C=C1CC[C@@H]1[C@@H]2[C@@H](O)C[C@@]2(C)[C@H]1CC[C@]2(O)C(=O)CO", "outcome": "inactive"}, {"smiles": "Nc1ccc(Cl)c(N)c1", "outcome": "inactive"}]}]}
